According to PubChem BioAssay AID449762 (Southern Research Specialized Biocontainment Screening …, 2010):
Where “and” joins values, the source holds several entries; their conditions need not be identical. Equal values may be shown once. Among all 330,000 compounds or so, about 1,900 (0.58%) were called active. Another 4% or so got no clear call; they are omitted. A selection follows. Measured potencies and affinities stand elsewhere. Unmarked numbers belong to inactive results. No stated cut-off is given here; in the data, inconclusive means inhibition above about 70% without an active follow-up result; inactive means below that.

assay: M. tuberculosis growth inhibition, HTS (AID 449762);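 further: bacterial growth assessed after seven days of incubation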; conditions: M. tuberculosis H37Rv growth inhibition, 7H9 media; at 25 µM; hits give high values

In order of falling inhibition:
1. COc1ccc(S(=O)(=O)N2CCC(c3cc(-c4cccc5ccccc45)n[nH]3)CC2)cc1  66.5%
2. NC(=O)CSc1nc(N)c2c3c(sc2n1)CCCCC3  42.6%
3. Nc1nc2ccccc2n1CCOc1ccc(F)cc1  41.5%
4. CCCCOc1ccc(C(=O)N2CCN(c3ccc(N4CCOCC4)nn3)CC2)cc1  37.3%
5. COc1cc2nc(Nc3cccc(F)c3)nc(N)c2cc1OC  34.9%
6. C=CCNC(=O)c1onc(CSc2ccc(Cl)cc2)c1C(=O)NCC=C  27.7%
7. COc1ccnc(Oc2ccc(F)cc2)c1C(=O)N/C=N/OCc1cccc(F)c1  24.6%
8. COc1cc2nc(Nc3ccc(F)cc3)nc(N)c2cc1OC  23.2%
9. Cc1c2ccccc2nc2ccccc12  21.6%
10. c1ccc(-c2nc(-c3ccccn3)nc(-c3ccccn3)n2)nc1  14.8%
11. CN(CCOc1ccccc1)C(=O)C1CCC(=O)N(CCCN2CCOCC2)C1 (stereo not given)  14.5%
12. c1ccc(-c2ccccn2)nc1  11.8%
13. CN=C1NN=C(c2cc(C)n(-c3c(C)n(C)n(-c4ccccc4)c3=O)c2C)CS1  10.5%
14. CC1(c2nnc(-c3ccccc3)o2)CC(c2ccncc2)=NO1 (stereo not given)  10.1%
15. CC1CCc2nc3ccccc3c(C(=O)OCC(=O)NC3CCS(=O)(=O)C3)c2C1 (stereo not given)  9.92%
16. Nc1nc2ccccc2n1CCOc1ccc(Cl)cc1  9.81%
17. COc1ccc(CCC(=O)NCCS(=O)(=O)N2CCN(c3ccccc3F)CC2)cc1  9.75%
18. CCCSc1nnc2n(C)c(=O)c3c4c(sc3n12)CCC4  9.4%
19. CCCCC[C@@H]1C=C(C(=O)O)[C@H](c2cccc(C)c2)N1S(=O)(=O)c1ccc(C)cc1  9.09%
20. Cc1cccc(NC(=O)C2CCN(S(=O)(=O)c3c(C)noc3C)CC2)c1  8.96%
21. COC(=O)C1=C(C)N(C)C(=S)NC1c1c(OC)ccc2ccccc12 (stereo not given)  8.17%
22. O=C(Cc1c(Cl)cccc1Cl)N1CCN(Cc2ccccc2)CC1  7.3%
23. CC1Cc2ccccc2N1C(=O)CSc1nc2ccccc2n1CC(=O)N1CCOCC1 (stereo not given)  7.22%
24. O=C(Nc1cccc(C(=O)N2CCCc3ccccc32)c1)c1ccccc1  6.88%
25. COc1ccc(S(=O)(=O)Nc2c(F)cccc2F)cc1  6.44%
26. CCc1ccc2[nH]c(C(=O)Nc3ccc(C)c(F)c3)cc2c1  6.38%
27. FC(F)(F)c1cccc(-c2cc(C3CCNCC3)[nH]n2)c1  6.36%
28. CC(C)(C)C1CCc2c(sc3nc(SCC(=O)O)nc(N)c23)C1 (stereo not given)  6.02%
29. COc1ccc(S(=O)(=O)N2CCN(CC(=O)Nc3ccccc3OC)CC2)cc1  5.95%
30. Cc1nc(C)c(-c2csc(Nc3ccccn3)n2)s1  5.67%
31. COC(=O)CCN1CCC(c2cc(-c3cccc(C(F)(F)F)c3)n[nH]2)CC1  5.38%
32. Cn1cc(C(=O)N2CCCCC2)c2ccccc21  5.24%
33. C=CCNC(=O)c1onc(CSc2ccc(OC)cc2)c1C(=O)O  4.85%
34. C=C(C)CSc1nnc2n(C)c(=O)c3c4c(sc3n12)CCC4  4.7%
35. CC1(c2nnc(-c3ccccc3)o2)CC(c2ccccc2)=NO1 (stereo not given)  4.65%
36. COc1ccc(-c2nc(-c3ccncc3)no2)c(OC)c1  4.47%
37. CCCOc1ccc2[nH]c(C(=O)N/N=C/c3cc(OC)c(OC)c(OC)c3)cc2c1  4.27%
38. CC12CCC(=O)N1C(C(=O)N1CCN(c3ccc(C(F)(F)F)cc3[N+](=O)[O-])CC1)CS2 (stereo not given)  4.09%
39. COc1ccc(CC(=O)Nc2ccc(C#N)c(Cl)c2)cc1S(=O)(=O)N1CCOCC1  3.7%
40. Cc1cc(OCC(=O)NCCCN2CCOCC2)c2c(C)cc(=O)oc2c1  3.65%
41. Cc1nn(Cc2ccccc2)c(Cl)c1C(=O)OCC(=O)NC(=O)NC12CC3CC(CC(C3)C1)C2  3.45%
42. C[C@@H]1CCCCCCCCC(=O)OCCN(C(=O)OC(C)(C)C)[C@H](C)CCCCCCCCC(=O)OCCN1C(=O)OC(C)(C)C  3.06%
43. Cc1ccc(-c2ccccc2NC(=O)C2C3C=CC(C3)C2C(=O)O)o1 (stereo not given)  3.02%
44. COc1ccccc1C(=O)NC(=O)Nc1c(C)cc(C)cc1C  1.95%
45. c1cc[n+](CCC[n+]2ccccc2)cc1  1.9%
46. CN(C)S(=O)(=O)c1cc(NC(=O)CN2CCN(c3ccccc3)CC2)ccc1Cl  1.87%
47. CNC1=C([N+](=O)[O-])CC([N+](=O)[O-])=C(N2CCNCC2)N1C  1.39%
48. CC(=O)Nc1cccc(NC(=O)C2C3C=CC(C3)C2C(=O)O)c1 (stereo not given)  1.17%
49. COc1ccc(CNC(=O)C[C@H]2C(=O)N(c3ccccc3)C[C@@H]2Cc2ccccc2)cc1  0.74%
50. c1ccc(-c2nnc(-c3ccccn3)c(-c3ccccn3)n2)nc1  0.73%
51. Cc1cc(C2=NNC(=NC3CC3)SC2)c(C)n1-c1c(C)n(C)n(-c2ccccc2)c1=O  0.5%
52. CCN=C1NN=C(c2c[nH]c3ccccc23)CS1  0.3%
53. CN(CC(=O)Nc1ccc(F)cc1)C(=O)COC(=O)c1cc(S(=O)(=O)N(C)C)ccc1N1CCCC1  0.17%
54. CC(=O)N1CCN(c2nc(C)nc3sc4c(c23)CCC(C)C4)CC1 (stereo not given)  -0.41%
55. COc1ccc(S(=O)(=O)N(C)CC(=O)NC2CCCC2)cc1OC  -0.73%
56. S=C(NCCNC(=S)Nc1ccccc1)Nc1ccccc1  -0.85%
57. C[C@@H]1CCCCCCCCC(=O)OCCN(C(=O)OC(C)(C)C)[C@H](C)CCCCCCCCC(=O)OCCN(C(=O)OC(C)(C)C)[C@H](C)CCCCCCCCC(=O)OCCN(C(=O)OC(C)(C)C)[C@H](C)CCCCCCCCC(=O)OCCN1C(=O)OC(C)(C)C  -0.93%
58. O=C(CC1C(=O)NCCN1Cc1ccc(F)cc1)NCCCn1cccn1 (stereo not given)  -1%
59. CC(C)Nc1nc(-c2ccccn2)nc(-c2ccccc2)c1C#N  -1.18%
60. CS(=O)(=O)c1ccc(C(=O)NCc2ccccc2F)cc1  -1.2%
61. COCCn1c(=NC(=O)CSC(C)=O)sc2cc(OC)ccc21  -1.47%
62. Cc1cc(C)c2cc(C(=O)Nc3ccc4c(c3)OCO4)[nH]c2c1  -1.94%
63. COc1ccc(CNS(=O)(=O)c2cc3c4c(c2)C(C)C(=O)N4CCC3)cc1 (stereo not given)  -1.95%
64. COc1ccc(N2CCN(C(=O)CCNS(=O)(=O)c3ccc(C)cc3)CC2)cc1  -1.98%
65. Cc1nc(N2CCN(C(=O)c3cnccn3)CC2)c2c3c(sc2n1)CC(C(C)(C)C)CC3 (stereo not given)  -2.07%
66. CCn1c(O)c(N=Nc2cccc(S(=O)(=O)N3CCOCC3)c2)c(=O)n(CC)c1=S  -2.11%
67. O=C1NCN(c2ccccc2)C12CCN(c1nnnn1-c1ccccc1)CC2  -2.38%
68. O=S(=O)(NCCc1cn2ccccc2n1)c1ccc2c(c1)OCCO2  -2.59%
69. CS(=O)(=O)c1ccc(C(=O)NC(Cc2ccccc2)c2ccccc2)cc1 (stereo not given)  -2.61%
70. O=S(=O)(c1cccc2cccnc12)N1CCN(c2ccccn2)CC1  -2.85%
71. COc1cccc(NS(=O)(=O)c2nc3nc(C)cc(C)n3n2)c1  -2.88%
72. O=C1NCN(c2ccccc2)C12CCNCC2  -2.9%
73. FC(F)Oc1ccc(NC(=S)Nn2cnnc2)cc1  -3%
74. COc1ccc(C(CNc2nc(-c3cccnc3)nc3ccccc23)N(C)C)cc1 (stereo not given)  -3.31%
75. COc1cccc(CN(C)CC(=O)Nc2ccccc2C(=O)Nc2ccccc2)c1OC  -3.55%
76. c1ccc2c(C3=NNC(=NC4CC4)SC3)c[nH]c2c1  -4.02%
77. Cc1c(C(=O)NCc2ccc(S(N)(=O)=O)cc2)oc2ccc(Cl)cc12  -4.55%
78. C[C@H](NC(=O)N1CCn2c1nc1ccccc12)C(=O)N1CCCCC1  -4.78%
79. CN1CCCN(C(=O)c2cccc(Br)c2)CC1  -4.86%
80. Cn1c(CSCc2ccc(F)cc2)n[nH]c1=S  -6.48%
81. c1cc[n+](CCCC[n+]2ccccc2)cc1  -7%
82. CCN(CC)S(=O)(=O)c1ccc(N2CCCC2)c(NC(=O)C2=COCCO2)c1  -7.17%
83. C/C(=N\NC(=O)c1ccc(Cn2cc(Br)cn2)o1)c1cccc(NC(=O)C(C)(C)C)c1  -8.27%
84. O=C(NCC(c1cccnc1)N1CCN(c2ccc(F)cc2)CC1)Oc1ccccc1 (stereo not given)  -8.33%
85. CC(C)(C)[C@H]1COC(=O)[C@@H](Cc2ccc(F)cc2)C/C=C\C[C@@H](CC(=O)N[C@@H](CO)Cc2ccccc2)C(=O)N1  -8.38%
86. CCOc1ccc(CCNC(=O)Cc2ccc(NC3=NC4CS(=O)(=O)CC4S3)cc2)cc1 (stereo not given)  -10.9%
87. O=C(Nc1ccc(F)cc1)c1cnc(-c2ccccc2)nc1-c1ccccc1  -11.2%
88. CCc1cccc(NC(=O)CCCN2C(=O)NC(C)(C)C2=O)c1  -11.7%
89. COc1cc2nc(N3CCNCC3)nc(N)c2cc1OC  -16.4%

For `COc1cc2nc(N3CCN(C(=O)c4ccco4)CC3)nc(N)c2cc1OC`, the inhibition was -7.62% and 1.49%.
